The structures appear in SMILES notation. This is part of a sample that, as a whole, favours compounds with a hit. Of some 83,000 tested, about 20% had one in any assay.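 Percent growth is the endpoint: 0 to 100 indicates growth inhibition (40 means 60% inhibition), 0 means no net growth, and negative values indicate cell death.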 A number with no mark means an inactive call. The calls were made as follows: active = growth percent below 10; inactive = the rest.

The assay relates to MDA-MB-468 breast. The assay can be described thus: NCI-60 one-dose screen, 48 h (100 = growth as untreated, 0 = no growth, -100 = all killed). The settings on record: 10 µM unless noted.
For `COc1ccccc1N1CCN(C2=CC(=O)C(C)=C(C)C2=O)CC1`, the growth was 85.8%. `CCNC(=O)C1CCCN1C(=O)C(CCCN=C(N)N)NC(=O)C(CC(C)C)NC(=O)C(CC(C)C)NC(=O)C(Cc1ccc(O)cc1)NC(=O)C(CO)NC(=O)C(Cc1c[nH]c2ccccc12)NC(=O)C(Cc1cnc[nH]1)NC(=O)C1CCC(=O)N1` (stereo not drawn): the growth is 87.4%.

In the case of `C[N+](C)(C/C=C/c1ccccc1)Cc1ccccc1`, the growth was 78.8%.

These data come from PubChem BioAssay (NCI).
